The list is not random: actives were taken first. Their share in the collection is about 2.9%.
FadD28 binding: blocks FadD28 binding to the bisubstrate probe | fluorescence polarization | inhibition, % at 12.5 µM | 360,000 compounds, 0.22% hits; in the data active means inhibition above about 8.5%, passing the limit was not always enough; inconclusive means no clear call, values can overlap the other calls
BioA inh: blocks M. tuberculosis BioA enzyme activity; purified M. tuberculosis BioA enzyme, plate reader; inhibition, % at 9.99 µM; 360,000 compounds, 0.096% hits; in the data active means inhibition above about 40%; inconclusive means no clear call, values can overlap the other calls
FBA Mtb inh: inhibits M. tuberculosis FBA enzyme; 360,000 compounds, 2.3% hits; inhibition, % at 1 µM; AID 588726; purified M. tuberculosis FBA, fluorescence read-out; P9WQA3; in the data active means inhibition above about 27%;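 further: 0% = vehicle and 100% = reference inhibitor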
Target sequence (P9WQA3 whole entry, looked up): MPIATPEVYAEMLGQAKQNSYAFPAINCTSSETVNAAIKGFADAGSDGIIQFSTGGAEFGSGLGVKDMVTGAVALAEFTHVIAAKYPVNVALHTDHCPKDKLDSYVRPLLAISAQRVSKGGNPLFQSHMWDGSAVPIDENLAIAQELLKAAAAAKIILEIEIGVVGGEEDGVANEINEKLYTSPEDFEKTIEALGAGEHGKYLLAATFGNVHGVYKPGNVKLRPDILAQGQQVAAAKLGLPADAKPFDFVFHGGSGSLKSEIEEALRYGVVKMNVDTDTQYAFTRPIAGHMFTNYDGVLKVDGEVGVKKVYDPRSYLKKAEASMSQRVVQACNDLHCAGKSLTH
GDH-TPI inh: counter-screen for M. tuberculosis FBA inhibitors: GDH-TPI coupled enzymes; GDH-TPI coupled enzyme counterscreen, NADH absorbance; inhibition, % at 4.8 µM; 360,000 compounds, 1.2% hits; AID 588335; in the data active means inhibition above about 30%;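 further: 0% = DMSO wells and 100% = wells lacking the enzyme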
Mtb hypoxia inh: inhibitors of hypoxia-regulated fluorescent reporter in Mycobacterium tuberculosis; M. tuberculosis hypoxia-regulated fluorescent reporter, fluorescence; fluorescence inhibition, % (concentration not given with the values); 300,000 compounds, 0.1% hits; AID 1159583; in the data active means fluorescence inhibition mostly above about 23%, no sharp cut-off; inactive means mostly below about 17%
An asterisk follows results filed as active; ? = inconclusive; / = no result given; + = active, no number.

SMILES | FadD28 binding | BioA inh | FBA Mtb inh | GDH-TPI inh | Mtb hypoxia inh
C[C@@H]1CCCCO[C@@H](CN(C)S(=O)(=O)c2ccc(F)cc2)[C@@H](C)CN([C@@H](C)CO)C(=O)c2cc(NS(C)(=O)=O)ccc2O1 | / | -0.6 | / | / | /
Cn1c(=O)c2cc(NC(=O)Nc3cccnc3)ccc2n1Cc1cccc(C(F)(F)F)c1 | ? | 17.1 | 114.4* | 5.3 | /
CC1(C)CC(=O)C2=C(C1)Nc1ccccc1NC2c1cccnc1 (stereo not drawn) | 0.1 | -0.3 | 1.6 | 37.3* | -5.3
CCC(=NNC(=O)CNC(=O)/C=C/c1ccc(OC)cc1)c1ccccc1 | / | / | / | / | -0.9
Cc1nn(-c2ccccc2)c2sc(-c3nnc(SCC(=O)O)o3)cc12 | -15.3 | 0.7 | 101.4* | 16.7 | -7.8
O=C(NCCNc1ccnc2cc(Cl)ccc12)c1ccccc1F | -1.9 | 1.4 | 5.8 | 42.9* | 3.4
C[C@@H]1CCCCO[C@H](CN(C)Cc2ccc(C(=O)O)cc2)[C@@H](C)CN([C@H](C)CO)C(=O)c2cc(NC(=O)Nc3ccccc3)ccc2O1 | / | -2.5 | / | / | /
CCC(=O)N1C[C@H](C)[C@@H](OC)CN(C)C(=O)c2cc(NC(=O)Nc3ccc(Cl)cc3)ccc2OC[C@H]1C | / | 0.0 | / | / | /
Cc1ccc(S(=O)(=O)N[C@@H]2C=C[C@@H](CC(=O)NCc3ccncn3)O[C@@H]2CO)cc1 | / | -2.9 | / | / | /
COC(=O)c1nnn(-c2ccc(Cl)c(Cl)c2)c1C(=O)OC | -0.9 | / | -1.3 | 8.5 | -9.3
CCCSC1=N/C(=C\c2ccc([N+](=O)[O-])o2)C(=O)S1 | 11.7* | -1.2 | -11.2 | 5.0 | 12.2
COc1ccc(NS(=O)(=O)c2ccc(S(=O)(=O)N3CCCC3)cc2)cc1 | -2.5 | -0.9 | 3.5 | 2.2 | /
CNc1cnc(-c2ccc(O)c(OC)c2)cn1 | -3.7 | -1.4 | 2.3 | 1.8 | /
CC1(C)Nc2ccccc2C(=O)N1NC(=O)c1ccccc1 | 1.0 | -2.5 | 11.1 | 7.8 | 2.7
COc1ccc2cc(C(=O)C3CCCN(C4CCOCC4)C3)ccc2c1 (stereo not drawn) | 0.9 | -1.9 | 148.2* | 20.1 | -13.6
CCOc1cc(/C=N/NC(=O)c2cc(-c3cccc(OC)c3)nc3ccccc23)ccc1O | -1.8 | 0.8 | 0.0 | 36.9* | /
Cc1cc(O)c(C=Nc2ccc(N3CCOCC3)cc2)c(C)c1Cl | -0.8 | -3.5 | -1.8 | 14.4 | 7.9
COc1ccccc1NC(=O)NNC(=O)c1ccc2ccccc2c1 | -0.7 | -0.2 | -1.8 | -0.3 | -3.6
COc1ccc(CN(C)C[C@H]2Oc3c(NS(=O)(=O)c4cccs4)cccc3C(=O)N([C@H](C)CO)C[C@@H]2C)cc1 | / | 5.1 | / | / | /
Cc1ccc(NC(=O)c2cc(S(=O)(=O)N3CCCCC3)ccc2N2CCOCC2)cc1S(=O)(=O)N(C)C | -2.7 | 1.5 | 0.7 | 9.1 | 26.4*
O=C1CC(C(=O)Nc2ccc(Br)cc2)S/C(=N\N=C\c2ccco2)N1 (stereo not drawn) | ? | / | 0.2 | 51.9* | /
COCCNC(=O)C[C@H]1CC[C@@H]2[C@H](COC[C@@H](O)CN2S(=O)(=O)c2ccccc2C)O1 | / | -0.7 | / | / | /
O=C(C[C@@H]1CC[C@@H]2[C@H](COC[C@@H](O)CN2Cc2ccncc2)O1)NCc1ccccc1Cl | / | 2.8 | / | / | /
N#Cc1ccc(-c2cn3c(n2)SCC3)cc1 | -3.3 | 0.4 | + | 4.3 | 5.0
Cn1cc(/C=C(\NC(=O)c2ccccc2)C(=O)NCCCN2CCOCC2)c2ccccc21 | -1.3 | 1.6 | 1.6 | 32.8* | 6.0
SMILES | FadD28 binding | BioA inh | FBA Mtb inh | GDH-TPI inh | Mtb hypoxia inh
COc1ccc(-n2c(/C=C(\C)O)nc(=O)c3c(C)cc(C)nc32)cc1 | 1.0 | -0.6 | 5.6 | 59.4* | -1.9
CCCc1cc(=O)oc2c3c(cc(OCC(=O)NCc4ccncc4)c12)OC(C)(C)CC3 | -2.7 | 8.0 | + | 25.5 | /
CCOc1cc(C2Nc3ccccc3NC3=C2C(=O)CC(C)(C)C3)ccc1O (stereo not drawn) | 1.5 | -2.0 | 2.8 | 6.5 | 7.5
C[C@H](CO)N1C[C@H](C)[C@@H](CN(C)C(=O)Nc2ccc(F)cc2)Oc2ccc(NC(=O)Cc3ccccc3)cc2CC1=O | / | -2.0 | / | / | /
Cc1ccc(/C=N/NC(=O)c2ccc3ccccc3c2)s1 | -2.4 | -2.4 | -0.7 | 32.1* | /
COc1ccccc1NS(=O)(=O)c1cccc(C(=O)N/N=C/c2ccc(N3CCOCC3)cc2)c1 | -0.9 | 6.6 | 0.9 | 34.4* | /
COc1ccccc1-c1ccc([C@H]2[C@@H](CO)N(C(=O)NC(C)C)[C@H]2C#N)cc1 | / | -3.2 | / | / | /
CCc1ccc(/C=N/NC(=O)c2c[nH]c3ccccc23)s1 | 1.5 | 3.5 | 2.9 | 49.6* | /
CO[C@@H]1CN(C)C(=O)c2ccc(NS(C)(=O)=O)cc2OC[C@@H](C)N(C(=O)C2CCC2)C[C@@H]1C | / | -3.9 | / | / | /
COc1ccc(S(=O)(=O)Nc2ccc3c(c2)CC(=O)N([C@@H](C)CO)C[C@H](C)[C@@H](CN(C)S(=O)(=O)c2c(C)noc2C)O3)cc1 | / | 1.0 | / | / | /
CN(C)c1ccc(C(=O)Nc2nc3c(s2)CCCC3)cc1 | -3.3 | -0.2 | 2.0 | 37.4* | 4.3
COC(=O)C1=CN(Cc2ccccc2)C=C(C(=O)OC)C1c1ccc(OC)c(OC)c1 | 0.2 | 2.3 | 2.6 | 8.9 | -7.8
NC1=NC(=O)/C(=C\c2ccc(O)c([N+](=O)[O-])c2)S1 | -3.5 | / | -12.5 | 23.8 | 56.0*
O=C(CN1C(=O)S/C(=C\C=C\c2ccccc2)C1=O)Nc1ccc(C(=O)O)cc1 | -5.8 | 1.7 | -1.3 | 57.1* | 10.9
O=C(Nc1nc2nccc(-c3ccccc3)n2n1)C(Cl)(Cl)Cl | -0.2 | / | 172.8* | 20.9 | -4.2
Cc1noc(C)c1NC(=O)N(C)C[C@@H]1Oc2ccc(NC(=O)Cc3ccccc3)cc2C(=O)N([C@H](C)CO)C[C@H]1C | / | -1.1 | / | / | /
CC(C)CCNC(=O)c1cn(CC(C)C)c(=O)c2c1c1ccccc1n2C | -4.0 | -0.9 | 2.1 | 4.1 | 6.3
NNc1ncnc2sc3c(c12)CCC3 | -2.0 | / | 0.1 | 5.7 | -3.5
COc1cc(/C=C2\SC(=S)N(NC(=O)c3ccccc3O)C2=O)ccc1O | 11.5* | 7.7 | -13.2 | 8.1 | -1.5
CCOCCCNC(=O)/C(C#N)=C/c1cc(Br)c(O)c(Br)c1 | 0.3 | 0.3 | 2.5 | 44.2* | -9.8
Cc1oc(-c2ccccc2)nc1C(=O)OCC(=O)NCc1ccccc1 | / | 3.0 | 5.5 | 2.8 | -3.6
Cc1ccc2[nH]c3c(=O)n(CCN4CCOCC4)cnc3c2c1 | -1.0 | -0.6 | 13.7 | 0.9 | 7.8
COCCNc1cc(C)c(C#N)c2nc3ccccc3n12 | 0.8 | 0.8 | 193.4* | 9.7 | /
Cc1ccccc1/C=C/c1nc2ccccc2c(=O)[nH]1 | -3.6 | / | -3.7 | 33.5* | -3.8
Cn1c(=O)c2cc(NC(=O)Nc3cccnc3)ccc2n1Cc1ccc(Cl)cc1 | 1.7 | 24.7 | 135.0* | -1.8 | /
SMILES | FadD28 binding | BioA inh | FBA Mtb inh | GDH-TPI inh | Mtb hypoxia inh
CCOc1cc(/C=C2/NC(=O)N(CC(=O)Nc3cccc(C)c3)C2=O)ccc1OCC(N)=O | 4.0 | / | 2.6 | 38.2* | 8.7
O=C(O)/C=C/C(=O)c1ccc2c(c1)CCc1ccccc1-2 | -4.6 | 2.0 | 5.2 | 32.3* | /
C[C@H]1CN([C@@H](C)CO)C(=O)c2cc(NS(=O)(=O)c3ccc(Cl)cc3)ccc2O[C@H]1CN(C)C(=O)Nc1ccc2c(c1)OCO2 | / | 1.4 | / | / | /
Cc1cc2c(cc1C)NC(c1cccnc1)C1=C(CC(C)(C)CC1=O)N2 (stereo not drawn) | -1.4 | -1.8 | -2.4 | 32.9* | -2.4
CCc1cc(=O)oc2cc(C)cc(OCC(=O)NCCCN3CCOCC3)c12 | -1.5 | 1.4 | 115.7* | 20.7 | 3.7
C[C@@H]1CN([C@@H](C)CO)C(=O)c2cc(C3=CCCC3)cnc2O[C@H]1CN(C)Cc1ccc(C(=O)O)cc1 | / | -3.0 | / | / | /
COc1ccccc1/C=C/C=NNC(=O)CN1CCN(S(=O)(=O)c2ccc(C)cc2)CC1 | / | / | / | / | -11.1
Cc1cccc(NC(=O)COC(=O)c2cccc(S(=O)(=O)N3CCCCCC3)c2)c1 | 10.5* | -0.5 | 2.9 | 8.2 | 14.0
N#Cc1c(-c2ccco2)cc(-c2ccc(F)cc2)nc1N | -9.6 | -2.0 | 153.5* | 16.1 | /
